# About 79,000 compounds went through this panel and 15% of them were active in at least one assay; those are over-represented in the sample as a whole. A number with no mark means an inactive call. The source made the active and inactive calls. No stated cut-off is given here; in the data, active means growth inhibition above about 70%; inactive means the rest.
# Legend:
# [1] = NCI Yeast Anticancer Drug Screen. Data for the rad50 strain (AID 155);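 further: 0% = growth of vehicle-only cultures of the same strain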; settings: S. cerevisiae rad50 strain growth inhibition, active compounds read high
# Outline: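 Cells are treated with compound, grown, and their growth is then scored against vehicle-only cultures of the same repair-deficient yeast strain.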
# [2] = NCI Yeast Anticancer Drug Screen. Data for the mec2-1 strain (AID 157); settings: S. cerevisiae mec2-1 strain, active compounds read high
# Outline: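 Yeast mec2-1 mutant treated with compound. Readout: growth inhibition vs vehicle controls.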
# [3] = NCI Yeast Anticancer Drug Screen. Data for the sgs1 mgt1 strain (AID 161);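 further: 0% = growth of cultures given vehicle only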; settings: S. cerevisiae sgs1 mgt1 strain, active compounds read high
# Outline: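 Mutant yeast exposed to compound; growth scored against vehicle-only wells.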
# [4] = NCI Yeast Anticancer Drug Screen. Data for the cln2 rad14 strain (AID 165);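 further: 0% = growth equal to vehicle treated cultures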; settings: S. cerevisiae cln2 rad14 strain, active compounds read high
# Outline: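 cln2 rad14 yeast strain; compound exposure; growth inhibition read vs vehicle controls.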
# [5] = NCI Yeast Anticancer Drug Screen. Data for the bub3 strain (AID 167); settings: S. cerevisiae bub3 mutant strain, active compounds read high
# Outline: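 Part of a panel of yeast mutants defective in DNA damage repair or cell cycle regulation. Each strain is grown with compound, and inhibition is calculated relative to solvent-treated cultures.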
# [6] = NCI Yeast Anticancer Drug Screen. Data for the mlh1 rad18 strain (AID 175); settings: S. cerevisiae mlh1 rad18 strain growth inhibition, active compounds read high
# Outline: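 Yeast w/ defined DNA-repair lesions; compound exposure; growth vs vehicle controls → % inhibition.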
# [7] = at 5.0 µM (retest, dose inferred, filed as 0.5)
# [8] = at 50.0 µM (retest, dose inferred, filed as 5.0)
SMILES,"growth inhibition [1, 7]","growth inhibition [1, 8]",growth inhibition ([1]; at 50.0 µM),"growth inhibition [2, 7]","growth inhibition [2, 8]",growth inhibition ([2]; at 50.0 µM),"growth inhibition [3, 7]","growth inhibition [3, 8]",growth inhibition ([3]; at 50.0 µM),"growth inhibition [4, 7]","growth inhibition [4, 8]",growth inhibition ([4]; at 50.0 µM),"growth inhibition [5, 7]","growth inhibition [5, 8]",growth inhibition ([5]; at 50.0 µM),"growth inhibition [6, 7]","growth inhibition [6, 8]",growth inhibition ([6]; at 50.0 µM)
COc1cc2c(c(OC)c1OC)-c1ccc(NCc3ccccc3)c(=O)cc1[C@@H](NC(C)=O)CC2,17%,96% (active),49%,9%,89% (active),80.8% (active),16%,98% (active),68.3%,18%,98% (active),73.7% (active),14%,88% (active),68.3%,16%,97% (active),-53.5%
Cc1cc(Br)c2nsnc2c1[N+](=O)[O-],33%,94% (active),54.4%,43%,97% (active),78.5% (active),30%,85% (active),80.8% (active),32%,88% (active),71.2% (active),20%,87% (active),68.7%,37%,95% (active),77.9% (active)
c1ccc(-c2cccc(-c3ccccn3)n2)nc1,93% (active),99% (active),99.4% (active),74% (active),99% (active),99.7% (active),91% (active),99% (active),99.5% (active),81% (active),99% (active),99.1% (active),96% (active),99% (active),99.2% (active),83% (active),99% (active),99.5% (active)
S=C(SSC(=S)N1CCOCC1)N1CCOCC1,97% (active),99% (active),99.3% (active),99% (active),100% (active),99.6% (active),99% (active),99% (active),99.2% (active),61%,99% (active),99% (active),98% (active),99% (active),99.5% (active),98% (active),99% (active),99.5% (active)
O=C(O)c1ccc2c(c1)C(=O)c1ccccc1C2=O,-1%,33%,95.9% (active),-1%,28%,99.3% (active),3%,26%,91.2% (active),-1%,30%,14.2%,1%,31%,98.7% (active),-2%,41%,96.5% (active)
COc1ccc2nc3cc([N+](=O)[O-])ccc3c(NNc3ccccc3)c2c1,-2%,-5%,62.2%,5%,-4%,1.7%,-2%,-13%,49.1%,3%,-12%,29.7%,3%,6%,5%,0%,-11%,60.8%
COc1ccc(Nc2nc3ccc(C(F)(F)F)cc3nc2C(=O)O)cc1,10%,51%,30.6%,13%,46%,42.9%,21%,22%,40.6%,31%,37%,68.3%,7%,12%,60.5%,9%,48%,54.5%
O=[N+]([O-])c1ccc(C2N(Cc3ccc(Cl)cc3)CCN2Cc2ccc(Cl)cc2)cc1,58%,94% (active),82.2% (active),48%,97% (active),56.5%,79% (active),100% (active),85.8% (active),51%,95% (active),64.5%,78% (active),99% (active),87.6% (active),79% (active),98% (active),79.8% (active)
CCCC[n+]1c(/C=C\c2c(OC)cc(OC)cc2OC)ccc2ccccc21,64%,97% (active),88.8% (active),61%,99% (active),90.8% (active),67%,99% (active),91.7% (active),56%,99% (active),89.7% (active),86% (active),98% (active),90.1% (active),44%,97% (active),88% (active)
Nc1ccc(C(=O)/C=C/c2ccccc2)cc1,6%,57%,67.8%,12%,58%,85.3% (active),11%,75% (active),78.1% (active),4%,21%,8.95%,5%,81% (active),94.5% (active),4%,53%,96.3% (active)
CN(C)c1ccc(/C=C/c2ccnc3ccccc23)cc1,-6%,95% (active),78.1% (active),0%,97% (active),84.5% (active),-1%,97% (active),92.3% (active),-10%,35%,-15.1%,-1%,97% (active),91.5% (active),19%,93% (active),89.1% (active)
Cc1cc(I)nc2ccccc12,0%,15%,68.4%,-1%,1%,21.2%,-3%,8%,59%,-3%,-18%,-18.4%,-6%,-13%,26.8%,-2%,-12%,48.7%
COc1cc(/C=C/c2ccnc3ccccc23)cc(OC)c1OC,30%,59%,43.4%,34%,68%,79.3% (active),14%,93% (active),88.2% (active),25%,45%,65.3%,43%,92% (active),72.6% (active),45%,81% (active),22.2%
O=C1/C(=C/c2ccccn2)CCc2ccccc21,30%,94% (active),84.7% (active),17%,95% (active),89.5% (active),11%,85% (active),83.4% (active),32%,92% (active),46.2%,-8%,98% (active),89.4% (active),-15%,97% (active),84.2% (active)
CC(C)N=C(N)/N=C(\N)Nc1ccc2ccc3ccccc3c2c1,3%,99% (active),99.8% (active),-9%,99% (active),25.1%,12%,100% (active),99.7% (active),3%,100% (active),99.5% (active),27%,99% (active),46.3%,41%,99% (active),99.7% (active)
O/N=C1\c2ccccc2-c2ccc(F)cc21,20%,90% (active),95% (active),7%,73% (active),84.2% (active),13%,87% (active),91.6% (active),5%,71% (active),63%,1%,77% (active),91.1% (active),13%,78% (active),93.8% (active)
Oc1c(Cl)cc(Cl)cc1C=NCC1CCC(CN=Cc2cc(Cl)cc(Cl)c2O)CC1 (stereo not given),60%,86% (active),87.5% (active),41%,92% (active),91% (active),67%,96% (active),90.3% (active),39%,58%,80.1% (active),73% (active),94% (active),88.4% (active),72% (active),97% (active),85.8% (active)
CN(C)c1ccc(/C=C/c2cc[n+](C)c(/C=C/c3ccc(N(C)C)cc3)c2)cc1,98% (active),96% (active),91% (active),100% (active),95% (active),93.3% (active),98% (active),93% (active),93.2% (active),99% (active),97% (active),92.8% (active),96% (active),95% (active),91.8% (active),100% (active),96% (active),91% (active)
N#CC(I)CS(=O)(=O)c1ccccc1 (stereo not given),99% (active),99% (active),54.7%,100% (active),99% (active),98.7% (active),99% (active),99% (active),99.3% (active),99% (active),99% (active),55%,99% (active),99% (active),45.4%,99% (active),98% (active),42.7%
CCSc1nc2ccccc2o1,7%,0%,54.4%,0%,-1%,39.6%,6%,2%,9.4%,6%,-2%,30.6%,3%,-2%,42.6%,3%,-3%,-15.7%

# Source: PubChem BioAssay (NCI)
